# Source: PubChem BioAssay (NCATS)
# Several values for one entry are separate records, joined by “and”; a condition that tells them apart may be missing. Identical values can stand only once. Unmarked numbers belong to inactive results. Records with an inconclusive call do not appear. A call without a number means that no potency is given here. Activity calls are given as the source filed them. Unless noted, calls come from the whole dose curve; as a rule, active = well fitted curve in the direction sought with a large enough effect; inconclusive = small, poorly fitted or top-dose-only effect, or another doubt; inactive = no such curve, though single readings can be large; an effect the other way counts as inactive or inconclusive.
# Tests used:
# [1] = target: Tumor necrosis factor (Homo sapiens) (UniProt P01375); test: qHTS assay to identify small molecules that stimulate Tumor Necrosis Factor-alpha (TNF-alpha) secretion (AID 651757; active = well fitted curve in the direction sought with a large enough effect in the signal ratio; the % refers to the signal ratio)
# How it was run: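 Secreted TNF-alpha quantified by TR-FRET sandwich of two labeled anti-TNF-alpha antibodies, incubated 3 hr at room temperature. Preceded by 17 hr, 37 C compound treatment of THP-1 cells at 3000 cells/well.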
# [2] = qHTS assay to identify small molecules that stimulate interleukin-8 (IL-8) secretion (AID 651758; active = well fitted activation curve with a large enough effect in the signal ratio; the % refers to the signal ratio)
# How it was run: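 Secreted IL-8 measured homogeneously by TR-FRET (two labelled anti-IL-8 antibodies, 1-3 h at room temperature) after a 16 h, 37 C compound treatment of THP-1 cells at 2000 cells/well.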
# [3] = qHTS assay for environmental chemicals that activate the Aryl hydrocarbon Receptor (AhR) signaling pathway (AID 651777); conditions: 1A2-DRE human hepatoma cells, luciferase, 24 h; activation: active compounds read high; note: nearly all actives have a fitted effect of over 15% in size
# How it was run: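 Quantitative HTS in stably transfected human liver-derived cells whose luciferase gene sits downstream of the CYP1A2 promoter and dioxin response element. After 24 hr exposure at 37 C, One-Glo luminescence was measured.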
# [4] = target: Peroxisome proliferator-activated receptor alpha (Homo sapiens) (UniProt Q07869); test: qHTS assay for small molecule agonists of the peroxisome proliferator-activated receptor alpha (PPARalpha) signaling pathway (AID 651778); conditions: PathHunter PPARalpha complementation, chemiluminescence, 6 h; active compounds read high
# How it was run: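 Chemiluminescence from complemented enzyme reported PPARalpha activation in cells after 6 hr of compound treatment at 37 C. The detection reagent was incubated for 60 min at room temperature, and compounds were scored as agonists.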
# [5] = target: Nuclear receptor ROR-gamma (Homo sapiens) (UniProt P51449); test: qHTS assay for small molecule antagonists of the retinoid-related orphan receptor gamma (ROR-gamma) signaling pathway (AID 651802); note: nearly all actives have a fitted effect of over 60% in size; note: potency is the fitted concentration of half-maximal effect
# How it was run: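 Luminescence (One-Glo, 30 min RT) measured 16 h after compound addition and doxycycline induction at 37C. Reporter: RORE-luciferase under TET-inducible ROR-gamma in CHO cells.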
# [6] = target: Arylsulfatase A (Homo sapiens) (UniProt P15289); test: qHTS screen for enhancers of Arylsulfatase A (ASA1): LOPAC Validation Assay (AID 720538); conditions: outcome: dose series up to 57.5 µM
# How it was run: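 Enhancer assay in patient-derived MLD fibroblasts carrying ASA-I179S: 48 h compound exposure at 37 C, then 14 h room-temperature pNCS turnover (0.5 mM final) in lysis buffer. Read by fluorescence at 525/598 nm after NaOH stop.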
# [7] = qHTS for compounds that reverse cellular toxicity of Amyloid beta (A-beta) peptide in yeast: LOPAC Validation Assay (AID 720559)
# How it was run: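 Rescue of A-beta toxicity was scored as yeast growth by 600 nm absorbance after 48 hr at 30 C with compound. Normalization used DMSO (negative) and equimolar ferric chloride plus clioquinol (positive).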
# [8] = target: Tyrosine-protein kinase Yes (Homo sapiens) (UniProt P07947); test: qHTS for small molecule inhibitors of Yes1 kinase: Primary Screen (AID 686947); note: nearly all actives have a fitted effect of over 60% in size
# How it was run: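 ADP-Glo luminescence reports ADP formed by 4 nM Yes1 phosphorylating poly(E4Y) (0.3 mg/mL) with 0.1 mM ATP for 60 min at room temperature, following 20 min compound preincubation; normalised between DMSO wells with and without enzyme.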
# [9] = qHTS for small molecule inhibitors of Yes1 kinase: Counter Assay (AID 686950);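 note: no kinase present so only ADP-Glo detection of a fixed ADP amount is tested; luminescence from ADP-Glo reporting ADP in a fixed ATP and ADP mixture; series mostly up to about 77 µM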
# How it was run: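 ADP-Glo luminescence read after a 60 min room-temperature incubation of compound with an ATP/ADP mix (0.08 mM/0.02 mM) and no kinase, following a 20 min compound preincubation. Signal scaled between ATP+ADP (max) and 0.1 mM ATP-only (min) wells; Tris pH 7.5, Mg2+, DTT.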
# Nuclear receptor ROR-gamma (Homo sapiens), sequence (P51449 whole entry, looked up): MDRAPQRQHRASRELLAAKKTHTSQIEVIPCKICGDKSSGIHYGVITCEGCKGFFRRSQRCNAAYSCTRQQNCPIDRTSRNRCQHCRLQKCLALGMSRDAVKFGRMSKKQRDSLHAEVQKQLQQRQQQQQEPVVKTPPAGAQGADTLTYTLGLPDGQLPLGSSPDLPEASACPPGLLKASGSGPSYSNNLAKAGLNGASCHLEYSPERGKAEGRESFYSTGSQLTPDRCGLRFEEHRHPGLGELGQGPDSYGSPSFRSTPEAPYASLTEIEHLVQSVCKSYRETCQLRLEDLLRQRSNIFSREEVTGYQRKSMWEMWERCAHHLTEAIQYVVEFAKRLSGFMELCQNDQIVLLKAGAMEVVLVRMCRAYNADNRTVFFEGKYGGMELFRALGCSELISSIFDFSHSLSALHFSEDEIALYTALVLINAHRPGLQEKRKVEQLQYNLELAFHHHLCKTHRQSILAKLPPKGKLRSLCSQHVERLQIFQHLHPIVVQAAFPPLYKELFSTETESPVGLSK
# Arylsulfatase A (Homo sapiens), sequence (P15289 whole entry, looked up): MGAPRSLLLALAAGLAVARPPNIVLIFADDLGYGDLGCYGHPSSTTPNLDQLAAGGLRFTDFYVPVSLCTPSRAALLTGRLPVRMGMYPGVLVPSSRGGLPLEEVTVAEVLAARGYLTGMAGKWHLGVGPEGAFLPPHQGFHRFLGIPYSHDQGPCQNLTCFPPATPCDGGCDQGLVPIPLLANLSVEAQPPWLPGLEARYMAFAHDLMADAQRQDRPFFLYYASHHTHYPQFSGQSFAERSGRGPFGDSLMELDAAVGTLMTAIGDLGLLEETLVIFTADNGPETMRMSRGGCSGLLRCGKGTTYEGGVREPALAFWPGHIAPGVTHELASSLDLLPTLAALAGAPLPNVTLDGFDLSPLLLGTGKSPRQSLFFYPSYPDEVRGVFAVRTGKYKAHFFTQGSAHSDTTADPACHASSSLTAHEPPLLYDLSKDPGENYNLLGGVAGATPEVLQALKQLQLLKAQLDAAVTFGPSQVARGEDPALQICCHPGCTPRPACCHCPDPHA
# Peroxisome proliferator-activated receptor alpha (Homo sapiens), sequence (Q07869 whole entry, looked up): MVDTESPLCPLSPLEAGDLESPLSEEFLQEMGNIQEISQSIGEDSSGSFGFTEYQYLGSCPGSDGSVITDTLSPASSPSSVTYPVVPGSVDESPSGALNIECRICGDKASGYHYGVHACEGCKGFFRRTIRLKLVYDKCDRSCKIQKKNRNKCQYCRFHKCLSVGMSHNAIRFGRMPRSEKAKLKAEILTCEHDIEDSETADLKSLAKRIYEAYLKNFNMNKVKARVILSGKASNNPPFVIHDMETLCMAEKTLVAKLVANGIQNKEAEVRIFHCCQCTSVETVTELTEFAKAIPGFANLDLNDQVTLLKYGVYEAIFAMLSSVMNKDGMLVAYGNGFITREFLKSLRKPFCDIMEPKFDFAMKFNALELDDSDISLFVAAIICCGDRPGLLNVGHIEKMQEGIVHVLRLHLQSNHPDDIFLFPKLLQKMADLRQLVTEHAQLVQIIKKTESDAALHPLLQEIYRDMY
# Tumor necrosis factor (Homo sapiens), sequence (P01375 whole entry, looked up): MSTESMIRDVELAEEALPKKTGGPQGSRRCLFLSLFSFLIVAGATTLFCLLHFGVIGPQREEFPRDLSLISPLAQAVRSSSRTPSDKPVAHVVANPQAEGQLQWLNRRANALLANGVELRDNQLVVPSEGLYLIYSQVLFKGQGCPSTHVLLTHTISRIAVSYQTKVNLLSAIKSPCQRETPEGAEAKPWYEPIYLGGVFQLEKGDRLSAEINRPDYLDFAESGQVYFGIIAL
# Tyrosine-protein kinase Yes (Homo sapiens), sequence (P07947 whole entry, looked up): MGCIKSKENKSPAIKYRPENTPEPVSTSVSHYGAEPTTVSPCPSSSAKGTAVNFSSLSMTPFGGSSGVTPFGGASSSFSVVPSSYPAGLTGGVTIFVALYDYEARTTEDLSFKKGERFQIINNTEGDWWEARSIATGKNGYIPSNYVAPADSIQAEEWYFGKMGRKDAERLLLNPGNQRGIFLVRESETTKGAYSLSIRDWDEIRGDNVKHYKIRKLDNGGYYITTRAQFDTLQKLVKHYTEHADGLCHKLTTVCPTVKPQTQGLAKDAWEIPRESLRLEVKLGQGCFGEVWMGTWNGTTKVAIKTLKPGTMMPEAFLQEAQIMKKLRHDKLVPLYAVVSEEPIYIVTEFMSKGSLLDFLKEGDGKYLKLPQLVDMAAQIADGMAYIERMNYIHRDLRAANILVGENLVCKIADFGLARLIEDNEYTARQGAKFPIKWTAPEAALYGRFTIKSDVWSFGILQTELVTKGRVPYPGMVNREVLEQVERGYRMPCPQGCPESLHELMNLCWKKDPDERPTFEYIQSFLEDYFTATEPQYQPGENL
smiles,measurement,setting,value
CCCCC1C(=O)N(c2ccccc2)N(c2ccccc2)C1=O,outcome,[1],inactive
same,outcome,[2],inactive
same,activation,[3],-1.23% and 0.389%
same,max response,[4],-2.74% and -1.79%
same,Potency,[5],inactive
same,outcome,[6],inactive
same,outcome,[7],inactive
CN(C)CCC(c1ccccc1)c1ccccn1 (stereo unspecified),outcome,[1],inactive
same,activation,[3],-0.0214%
same,max response,[4],-0.672%
same,outcome,[6],inactive
same,outcome,[7],inactive
CC(=O)N[C@@H](CS)C(=O)O,activation,[3],-0.0175%
same,max response,[4],-0.248%
same,outcome,[6],inactive
same,outcome,[7],inactive
CC(=O)c1ccc(S(=O)(=O)NC(=O)NC2CCCCC2)cc1,outcome,[1],inactive
same,activation,[3],-0.49% and 0.0331%
same,max response,[4],9.98% and -1.51%
same,Potency,[5],inactive
same,outcome,[6],inactive
same,outcome,[7],inactive
CC/C(=C(\c1ccccc1)c1ccc(OCCN(C)C)cc1)c1ccccc1,outcome,[1],inactive
same,activation,[3],-5.69% and -2.28%
same,Potency,[5],29.8 µM (active)
same,Potency,[8],inactive
same,outcome,[9],inactive
same,outcome,[6],inactive; inhibitor; fitted 5.3582 uM
same,outcome,[7],inactive
CCN(CC)CCOC(=O)c1ccc(N)cc1,outcome,[6],inactive
same,outcome,[7],inactive
NC(N)=Nc1nc(CSCC/C(N)=N/S(N)(=O)=O)cs1,outcome,[6],inactive
same,outcome,[7],inactive
COC(=O)[C@@H]1[C@H]2C[C@H]3c4[nH]c5ccccc5c4CCN3C[C@@H]2CC[C@@H]1O,outcome,[6],inactive; inhibitor; fitted 2.3934 uM
same,outcome,[7],inactive
COc1cc(Nc2ncc(F)c(Nc3ccc4c(n3)NC(=O)C(C)(C)O4)n2)cc(OC)c1OC,outcome,[9],inactive
CN(C)C1CCN(C(=O)c2ccc(NC(=O)Nc3nc(N4CCOCC4)nc(N4CCOCC4)n3)cc2)CC1,outcome,[9],inactive
CCCCCN(C)CCC(O)(P(=O)(O)O)P(=O)(O)O,outcome,[6],inactive
same,outcome,[7],inactive
COc1ccccc1N1CCN(CCCNc2cc(=O)n(C)c(=O)n2C)CC1,outcome,[6],inactive
same,outcome,[7],inactive
NCCS,outcome,[6],inactive
same,outcome,[7],inactive
Clc1ccc(Cn2c(CN3CCCC3)nc3ccccc32)cc1,outcome,[6],inactive; inhibitor; fitted 0.0054 uM
same,outcome,[7],inactive
CCN(CC)CCNC(=O)c1ccc(N)cc1,outcome,[6],inactive
same,outcome,[7],inactive
O=C(NCCN1CCOCC1)c1ccc(Cl)cc1,outcome,[6],inactive
same,outcome,[7],inactive
CC(C)NCC(O)COc1cccc2[nH]ccc12 (stereo unspecified),outcome,[6],inactive
same,outcome,[7],inactive
C[N+](C)(C)CCCCCC[N+](C)(C)C,outcome,[6],inactive
same,outcome,[7],inactive
CC(C)(C)C(=O)Oc1ccc2c(c1)nc(NC(=O)c1cccc([N+](=O)[O-])c1)n2CCCO,outcome,[9],inactive
COc1cccc(-c2cc(=O)c3ccccc3o2)c1N,outcome,[7],inactive
CC(C)(C)c1ccc(C(O)CCCN2CCC(C(O)(c3ccccc3)c3ccccc3)CC2)cc1 (stereo unspecified),outcome,[6],inactive
same,outcome,[7],inactive
O=C1NCC2(CCN(CCc3ccccc3)CC2)O1,outcome,[6],inactive
same,outcome,[7],inactive
CS(=O)c1ccc(-c2nc(-c3ccc(F)cc3)c(-c3ccncc3)[nH]2)cc1 (stereo unspecified),outcome,[9],inactive
CC1(C)CCC2=C(O1)c1ccccc1C(=O)C2=O,outcome,[6],inactive
same,outcome,[7],inactive
CCN(CC)C(=O)c1ccc(O)c(OC)c1,outcome,[6],inactive; inhibitor; fitted 6.012 uM
same,outcome,[7],inactive
CO[C@@H](C(=O)N1Cc2[nH]nc(NC(=O)c3ccc(N4CCN(C)CC4)cc3)c2C1)c1ccccc1,outcome,[9],inactive
CC(=O)CCCCn1c(=O)c2c(ncn2C)n(C)c1=O,outcome,[7],inactive
CCN1CCC[C@H]1CNC(=O)c1cc(S(N)(=O)=O)ccc1OC,outcome,[6],inactive
same,outcome,[7],inactive
Cc1cccc(C)c1OCC(C)N (stereo unspecified),outcome,[6],inactive
same,outcome,[7],inactive
O=C(O)CCc1nc(-c2ccccc2)c(-c2ccccc2)o1,outcome,[6],inactive
same,outcome,[7],inactive
CN1CCN(CCOc2cc(OC3CCOCC3)c3c(Nc4c(Cl)ccc5c4OCO5)ncnc3c2)CC1,outcome,[9],inactive
Clc1ccc(C(c2ccc(Cl)cc2)n2cc[n+](CC(OCc3ccc(Cl)cc3Cl)c3ccc(Cl)cc3Cl)c2)cc1 (stereo unspecified),outcome,[6],inactive
same,outcome,[7],inactive
COc1ccc(Cc2nccc3cc(OC)c(OC)cc23)cc1OC,outcome,[7],inactive
